Results from the supplement of paper PMC10849652.
The full data set covers some 8,800 targets. This sample favours those with a hit. About 0.5% of all pairs of compound and target were hits. A number with no mark means an inactive call.

Key:
Assay in all cases: log2 fold change, soluble protein after heating vs DMSO (PISA); higher = thermal stabilisation; K562 lysate, 10 uM; active = over 0.2 and 3.5 SD of the protein, either way, in both replicates (recomputed)
ibrutinib = compound: C=CC(=O)N1CCC[C@@H](n2nc(-c3ccc(Oc4ccccc4)cc3)c3c(N)ncnc32)C1 [ibrutinib]
Outline: (§1)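 Pellets of K562 cells were dounce-homogenised in PBS pH 7.4 with 1 mM MgCl2, and the crude extract was held at 1 mg/mL protein for a 30 min treatment with 10 μM compound. Aliquots were heated for 3 min over 48°C-58°C and pooled before NP-40 was added to 0.5% at 4°C. The supernatant from 21,000xg for 90 min was quantified by TMTpro 16plex LC-MS/MS with channel sums equalised. Values are reported from duplicates as log-two fold change in thermal stability relative to solvent controls.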

[1] = compound: CC(=O)c1cnc2ccc(-c3cc(Cl)c(O)c(Cl)c3)nc2c1N[C@H]1CC[C@H](CN(C)C)CC1
Outline: as §1

ralimetinib = compound: CC(C)(C)Cn1c(N)nc2ccc(-c3[nH]c(C(C)(C)C)nc3-c3ccc(F)cc3)nc21 [ralimetinib]
Outline: as §1

[2] = compound: CC(C)(O)CC(=O)NCCn1ccc2ncnc(Nc3ccc(Oc4cccc(C(F)(F)F)c4)c(Cl)c3)c21
Outline: as §1

[3] = compound: CC(C)C1=C2N=C(C=C(N2N=C1)NCC3=CC=CC=C3)NCCCCCCN
Outline: as §1

[4] = compound: CC1=C(C(CC(=O)N1)C2=CC=C(C=C2)C(F)(F)F)C(=O)NC3=C(C=C4C(=C3)C=NN4)F
Outline: as §1

[5] = compound: CC1=C(C2=C(C=C1)C(=O)C3=CC=CC=C3N2CCCN)C
Outline: as §1

[6] = compound: CC1=C(C=C(C=C1)NC(=O)C2=CC(=CC=C2)C(C)(C)C#N)NC3=CC4=C(C=C3)N=CN(C4=O)C
Outline: as §1

[7] = compound: CC1=C(C=C(C=C1)NC(=O)C2=CC(=CC=C2)N(C)C)NC(=O)C3=CC=C(C=C3)O
Outline: as §1

[8] = compound: CC1=CC=C(C=C1)SC2=C3C=C(SC3=CN=C2)C(=O)N
Outline: as §1

vemurafenib = compound: CCCS(=O)(=O)Nc1ccc(F)c(C(=O)c2c[nH]c3ncc(-c4ccc(Cl)cc4)cc23)c1F [vemurafenib]
Outline: as §1

[9] = compound: CCCS(=O)(=O)Nc1ccc(F)c(C(=O)c2c[nH]c3ncc(Cl)cc23)c1F
Outline: as §1

barasertib = compound: CCN(CCCOc1ccc2c(Nc3cc(CC(=O)Nc4cccc(F)c4)[nH]n3)ncnc2c1)CCOP(=O)(O)O [barasertib]
Outline: as §1

[10] = compound: CC[C@@H]1C(=O)N(C)c2cnc(Nc3ccc(C(=O)NC4CCN(C)CC4)cc3OC)nc2N1C1CCCC1
Outline: as §1

volasertib = compound: CC[C@@H]1C(=O)N(C)c2cnc(Nc3ccc(C(=O)N[C@H]4CC[C@H](N5CCN(CC6CC6)CC5)CC4)cc3OC)nc2N1C(C)C [volasertib]
Outline: as §1

[11] = compound: CCn1c(C(=O)N(C2CC2)C2CC2)cc2c3c(ncn3C)c(Nc3cc(C)n(C)n3)nc21
Outline: as §1

[12] = compound: CCn1cc(-c2ccnc3[nH]c(-c4cccc(CN(C)C)c4)cc23)c(-c2ccc(NC(=O)N(C)C)cc2)n1
Outline: as §1

[13] = compound: CN1CCC(CNc2ccc3ncc(-c4cccc(OC(F)(F)F)c4)n3n2)CC1
Outline: as §1

saracatinib = compound: CN1CCN(CCOc2cc(OC3CCOCC3)c3c(Nc4c(Cl)ccc5c4OCO5)ncnc3c2)CC1 [saracatinib]
Outline: as §1

sotrastaurin = compound: CN1CCN(c2nc(C3=C(c4c[nH]c5ccccc45)C(=O)NC3=O)c3ccccc3n2)CC1 [sotrastaurin]
Outline: as §1

Sequence of UniProt Q96II8 (Q96II8 whole entry, looked up): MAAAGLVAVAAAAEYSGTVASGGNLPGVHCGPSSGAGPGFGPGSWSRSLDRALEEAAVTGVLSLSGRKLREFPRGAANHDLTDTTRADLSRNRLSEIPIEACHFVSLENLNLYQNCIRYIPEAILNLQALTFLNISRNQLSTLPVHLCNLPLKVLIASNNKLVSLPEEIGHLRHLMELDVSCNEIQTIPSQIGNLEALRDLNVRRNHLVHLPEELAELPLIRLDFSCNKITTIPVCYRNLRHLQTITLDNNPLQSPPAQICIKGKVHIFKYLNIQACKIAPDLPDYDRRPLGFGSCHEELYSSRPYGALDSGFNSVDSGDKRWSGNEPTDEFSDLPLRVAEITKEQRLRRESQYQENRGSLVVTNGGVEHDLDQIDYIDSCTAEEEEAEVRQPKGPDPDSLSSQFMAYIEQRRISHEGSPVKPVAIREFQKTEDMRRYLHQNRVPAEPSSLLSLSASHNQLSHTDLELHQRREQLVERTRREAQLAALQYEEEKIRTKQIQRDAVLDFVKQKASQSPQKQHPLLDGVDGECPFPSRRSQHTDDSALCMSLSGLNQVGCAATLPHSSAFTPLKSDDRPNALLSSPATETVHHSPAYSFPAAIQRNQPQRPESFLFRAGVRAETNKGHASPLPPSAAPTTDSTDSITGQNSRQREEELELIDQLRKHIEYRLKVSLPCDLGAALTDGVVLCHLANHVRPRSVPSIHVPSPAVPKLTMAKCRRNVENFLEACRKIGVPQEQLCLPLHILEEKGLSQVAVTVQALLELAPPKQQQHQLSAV
Sequence of UniProt Q9HAP2 (Q9HAP2 whole entry, looked up): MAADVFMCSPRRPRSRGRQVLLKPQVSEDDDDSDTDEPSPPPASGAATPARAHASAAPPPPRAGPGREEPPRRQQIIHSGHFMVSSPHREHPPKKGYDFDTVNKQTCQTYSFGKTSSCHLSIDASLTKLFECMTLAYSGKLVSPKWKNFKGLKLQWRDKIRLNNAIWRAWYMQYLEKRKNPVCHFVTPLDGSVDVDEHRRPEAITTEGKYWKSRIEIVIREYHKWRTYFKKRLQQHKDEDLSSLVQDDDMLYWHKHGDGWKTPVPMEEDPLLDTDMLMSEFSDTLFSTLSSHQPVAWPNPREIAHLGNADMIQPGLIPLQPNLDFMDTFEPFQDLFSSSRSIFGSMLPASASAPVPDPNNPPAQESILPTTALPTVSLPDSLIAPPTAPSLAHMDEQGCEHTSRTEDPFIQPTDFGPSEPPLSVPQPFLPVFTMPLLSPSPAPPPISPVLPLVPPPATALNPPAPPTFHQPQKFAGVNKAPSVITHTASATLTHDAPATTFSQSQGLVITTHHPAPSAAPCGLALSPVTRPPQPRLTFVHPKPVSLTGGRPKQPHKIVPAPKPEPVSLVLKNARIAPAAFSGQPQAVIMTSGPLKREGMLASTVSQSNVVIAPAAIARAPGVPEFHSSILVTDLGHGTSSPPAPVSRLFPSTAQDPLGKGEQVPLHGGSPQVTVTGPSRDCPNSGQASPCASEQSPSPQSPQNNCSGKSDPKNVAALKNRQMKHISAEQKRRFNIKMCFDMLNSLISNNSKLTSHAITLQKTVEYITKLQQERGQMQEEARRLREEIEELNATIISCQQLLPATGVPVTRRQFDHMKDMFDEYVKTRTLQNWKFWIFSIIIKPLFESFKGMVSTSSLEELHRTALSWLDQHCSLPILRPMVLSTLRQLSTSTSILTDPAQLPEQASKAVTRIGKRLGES
Sequence of UniProt Q9Y2X0 (Q9Y2X0 whole entry, looked up): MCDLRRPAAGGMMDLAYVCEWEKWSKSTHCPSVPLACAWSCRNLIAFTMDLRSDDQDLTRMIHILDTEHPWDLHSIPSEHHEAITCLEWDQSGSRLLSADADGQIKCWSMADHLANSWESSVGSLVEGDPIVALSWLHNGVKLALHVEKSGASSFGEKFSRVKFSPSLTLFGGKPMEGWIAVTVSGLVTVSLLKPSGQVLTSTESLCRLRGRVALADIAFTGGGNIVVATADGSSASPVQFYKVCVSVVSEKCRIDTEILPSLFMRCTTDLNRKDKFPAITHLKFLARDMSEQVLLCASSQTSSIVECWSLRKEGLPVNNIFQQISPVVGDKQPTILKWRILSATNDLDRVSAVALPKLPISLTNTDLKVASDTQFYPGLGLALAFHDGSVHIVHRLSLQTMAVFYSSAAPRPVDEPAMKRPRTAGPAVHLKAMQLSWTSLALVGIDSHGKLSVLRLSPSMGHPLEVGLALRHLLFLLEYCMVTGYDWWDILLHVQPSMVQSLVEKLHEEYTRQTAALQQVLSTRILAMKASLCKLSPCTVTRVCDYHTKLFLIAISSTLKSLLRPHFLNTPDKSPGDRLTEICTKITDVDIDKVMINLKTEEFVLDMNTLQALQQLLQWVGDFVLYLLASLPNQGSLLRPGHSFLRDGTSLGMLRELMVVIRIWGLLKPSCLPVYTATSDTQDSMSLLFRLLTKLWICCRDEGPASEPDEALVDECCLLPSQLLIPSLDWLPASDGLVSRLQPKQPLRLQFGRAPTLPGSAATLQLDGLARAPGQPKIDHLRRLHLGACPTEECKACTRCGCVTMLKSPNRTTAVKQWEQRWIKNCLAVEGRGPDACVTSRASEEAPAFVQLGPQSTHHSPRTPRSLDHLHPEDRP
Sequence of UniProt Q16644 (Q16644 whole entry, looked up): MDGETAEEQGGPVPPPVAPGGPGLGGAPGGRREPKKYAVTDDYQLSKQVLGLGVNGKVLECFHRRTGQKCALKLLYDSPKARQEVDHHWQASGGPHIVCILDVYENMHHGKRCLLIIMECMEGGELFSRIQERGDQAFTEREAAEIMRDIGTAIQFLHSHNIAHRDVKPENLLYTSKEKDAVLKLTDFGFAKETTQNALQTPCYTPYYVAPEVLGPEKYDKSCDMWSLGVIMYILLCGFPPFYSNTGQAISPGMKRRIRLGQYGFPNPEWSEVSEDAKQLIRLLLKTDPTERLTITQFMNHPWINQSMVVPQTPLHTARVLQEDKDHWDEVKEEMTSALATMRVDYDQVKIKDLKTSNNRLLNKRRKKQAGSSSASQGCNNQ
Sequence of UniProt P45984 (P45984 whole entry, looked up): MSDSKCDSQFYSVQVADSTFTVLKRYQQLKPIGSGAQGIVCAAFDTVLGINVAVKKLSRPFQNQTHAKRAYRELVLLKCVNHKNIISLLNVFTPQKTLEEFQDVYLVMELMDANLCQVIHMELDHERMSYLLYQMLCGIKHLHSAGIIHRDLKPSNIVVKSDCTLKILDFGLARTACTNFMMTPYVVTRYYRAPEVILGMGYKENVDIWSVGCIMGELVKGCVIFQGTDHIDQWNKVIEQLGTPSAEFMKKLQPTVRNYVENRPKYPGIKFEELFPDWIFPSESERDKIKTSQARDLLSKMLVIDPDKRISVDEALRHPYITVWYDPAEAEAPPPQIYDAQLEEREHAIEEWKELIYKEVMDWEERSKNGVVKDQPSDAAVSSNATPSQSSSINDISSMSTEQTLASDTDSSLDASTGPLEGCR
Sequence of UniProt O00139 (O00139 whole entry, looked up): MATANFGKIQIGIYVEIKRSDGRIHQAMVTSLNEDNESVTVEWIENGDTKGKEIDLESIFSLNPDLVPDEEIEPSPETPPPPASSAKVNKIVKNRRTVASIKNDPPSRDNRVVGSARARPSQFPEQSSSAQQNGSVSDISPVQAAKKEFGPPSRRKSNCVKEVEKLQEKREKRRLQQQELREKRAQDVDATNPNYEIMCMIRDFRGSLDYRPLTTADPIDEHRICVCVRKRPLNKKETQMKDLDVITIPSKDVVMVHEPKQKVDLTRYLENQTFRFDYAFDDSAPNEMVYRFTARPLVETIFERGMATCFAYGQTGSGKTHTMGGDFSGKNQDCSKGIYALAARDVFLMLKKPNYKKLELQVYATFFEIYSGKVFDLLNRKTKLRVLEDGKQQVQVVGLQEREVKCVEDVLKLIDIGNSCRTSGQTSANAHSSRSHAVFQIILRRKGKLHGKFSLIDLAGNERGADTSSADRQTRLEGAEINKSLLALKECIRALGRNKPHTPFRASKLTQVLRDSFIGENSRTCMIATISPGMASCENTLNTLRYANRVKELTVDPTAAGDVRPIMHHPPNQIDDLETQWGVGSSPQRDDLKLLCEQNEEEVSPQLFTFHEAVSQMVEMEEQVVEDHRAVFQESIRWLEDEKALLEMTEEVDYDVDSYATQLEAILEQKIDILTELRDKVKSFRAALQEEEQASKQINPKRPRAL
Sequence of UniProt Q02750 (Q02750 whole entry, looked up): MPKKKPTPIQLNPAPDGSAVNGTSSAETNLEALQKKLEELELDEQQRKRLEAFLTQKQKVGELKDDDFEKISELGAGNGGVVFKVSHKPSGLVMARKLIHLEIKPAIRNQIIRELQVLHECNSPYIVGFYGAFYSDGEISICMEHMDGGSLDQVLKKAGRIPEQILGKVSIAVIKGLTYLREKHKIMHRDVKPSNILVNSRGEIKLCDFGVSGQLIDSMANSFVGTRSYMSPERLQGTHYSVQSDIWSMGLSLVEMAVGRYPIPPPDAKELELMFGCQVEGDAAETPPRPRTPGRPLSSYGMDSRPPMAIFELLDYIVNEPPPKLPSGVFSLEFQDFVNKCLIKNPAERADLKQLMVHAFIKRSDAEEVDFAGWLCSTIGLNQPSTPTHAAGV
Sequence of UniProt Q16539 (Q16539 whole entry, looked up): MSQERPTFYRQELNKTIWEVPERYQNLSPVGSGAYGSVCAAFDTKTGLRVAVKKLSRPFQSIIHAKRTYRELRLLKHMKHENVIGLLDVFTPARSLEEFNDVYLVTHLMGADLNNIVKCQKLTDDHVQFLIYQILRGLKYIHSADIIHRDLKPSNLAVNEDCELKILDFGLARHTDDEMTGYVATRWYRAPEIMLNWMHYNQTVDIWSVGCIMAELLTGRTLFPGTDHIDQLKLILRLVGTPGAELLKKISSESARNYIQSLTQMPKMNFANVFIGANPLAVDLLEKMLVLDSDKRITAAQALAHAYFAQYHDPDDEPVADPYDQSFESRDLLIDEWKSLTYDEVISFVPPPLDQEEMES

Row | Target | log2 fold change (ibrutinib) | log2 fold change [1] | log2 fold change (ralimetinib) | log2 fold change [2] | log2 fold change [3] | log2 fold change [4] | log2 fold change [5] | log2 fold change [6] | log2 fold change [7] | log2 fold change [8] | log2 fold change (vemurafenib) | log2 fold change [9] | log2 fold change (barasertib) | log2 fold change [10] | log2 fold change (volasertib) | log2 fold change [11] | log2 fold change [12] | log2 fold change [13] | log2 fold change (saracatinib) | log2 fold change (sotrastaurin)
1 | KIF15 (UniProt Q9NS87) | -0.017 | 0.006 | 0.008 | -0.022 | 0.01 | 0.022 | -0.027 | 0.02 | 0.036 | -0.015 | -0.01 | 0.045 | 0.016 | -0.018 | -0.053 | 0.036 | 0.006 | -0.036 | 0.019 | 0
2 | MED16 (UniProt Q9Y2X0) | -0.113 | -0.012 | 0.057 | 0.046 | -0.014 | 0.021 | -0.01 | -0.038 | -0.018 | 0.005 | -0.059 | 0.008 | -0.113 | -0.04 | -0.036 | 0.056 | 0.177 | -0.189 | -0.014 | -0.018
3 | MCMBP (UniProt Q9BTE3) | 0.001 | -0.007 | 0.016 | 0.038 | -0.009 | 0 | 0.008 | 0.008 | 0.011 | 0.014 | -0.029 | 0.019 | -0.007 | 0.006 | -0.026 | 0.043 | 0.035 | -0.032 | 0.02 | 0.015
4 | MBLAC2 (UniProt Q68D91) | 0.05 | -0.005 | 0.069 | 0.003 | 0.035 | 0.04 | 0.037 | -0.013 | -0.044 | -0.019 | -0.069 | -0.006 | 0.013 | -0.042 | 0.002 | 0.008 | 0.036 | 0.078 | -0.042 | 0.016
5 | MLXIP (UniProt Q9HAP2) | 0.045 | 0.007 | -0.006 | -0.035 | 0.028 | -0.033 | -0.015 | -0.015 | -0.011 | -0.015 | 0.004 | 0.013 | 0.019 | -0.032 | -0.041 | 0.028 | -0.045 | 0.093 | 0 | 0.008
6 | LRPPRC (UniProt P42704) | 0.006 | 0.023 | 0.027 | 0.019 | 0.018 | -0.011 | 0.038 | -0.009 | 0.052 | 0.016 | 0.032 | 0.024 | 0.101 | -0.141 | -0.072 | 0.076 | 0.033 | -0.087 | 0.045 | 0.005
7 | MOSPD2 (UniProt Q8NHP6) | -0.023 | 0.019 | 0.023 | 0.067 | 0.028 | -0.049 | 0.009 | -0.037 | -0.012 | 0.017 | 0.003 | 0.008 | -0.007 | 0.158 | -0.014 | 0.039 | -0.054 | 0.004 | 0.043 | 0.076
8 | MBOAT2 (UniProt Q6ZWT7) | -0.092 | -0.039 | 0.137 | 0.047 | -0.047 | 0.034 | 0.031 | 0.008 | -0.117 | 0.096 | 0.02 | -0.01 | 0.121 | 0.159 | -0.103 | -0.015 | -0.251 | 0.026 | 0.045 | 0.284
9 | LRCH3 (UniProt Q96II8) | -0.052 | -0.016 | -0.004 | -0.017 | 0.015 | -0.015 | -0.025 | 0.047 | 0.07 | 0.034 | -0.009 | -0.01 | 0.03 | -0.051 | -0.058 | -0.022 | 0.022 | -0.031 | 0.004 | -0.047
10 | KIF2A isoform 4 (UniProt O00139) | 0.031 | 0 | 0.017 | 0.009 | 0.002 | -0.01 | -0.002 | -0.02 | 0.032 | 0.018 | -0.006 | 0 | -0.014 | -0.117 | -0.032 | 0.042 | -0.013 | 0.009 | 0.021 | 0.023
11 | MAPKAPK3 (UniProt Q16644) | 0.011 | 0.026 | 0.006 | -0.003 | -0.011 | 0.065 | -0.027 | 0.082 | 0.029 | 0.033 | -0.02 | -0.018 | 0.015 | -0.145 | 0.002 | 0.028 | -0.001 | -0.067 | 0.003 | -0.014
12 | LLGL1 (UniProt Q15334) | 0.007 | 0.091 | 0.071 | 0.015 | -0.141 | 0.033 | -0.058 | 0.019 | 0.174 | -0.011 | 0.06 | -0.052 | -0.014 | -0.057 | 0.02 | -0.038 | 0.033 | -0.008 | -0.097 | 0.168
13 | MAPK14 isoform 2 (UniProt Q16539) | 0.03 | 0.249 | 0.97 (active) | -0.047 | -0.003 | 0.02 | -0.027 | 0.973 (active) | 0.419 | 0.011 | 0.189 | 0.046 | 0.079 | -0.076 | -0.078 | 0.003 | 0.303 | -0.101 | 0.192 | -0.029
14 | MAP2K7 isoform 4 (UniProt O14733) | 1.44 (active) | 0.288 | 0.028 | 0.028 | -0.071 | -0.029 | 0.011 | -0.004 | -0.002 | 0.018 | 0.073 | 0.087 | -0.02 | 0.016 | -0.04 | 0.042 | 0.004 | -0.02 | 0.032 | 0.02
15 | MAP2K1 (UniProt Q02750) | 0.204 | 0.519 (active) | -0.021 | 0.075 | 0 | -0.024 | -0.04 | 0.007 | -0.012 | -0.004 | 0.056 | 0.194 | 0.022 | -0.043 | -0.051 | -0.057 | 0.281 | -0.041 | 0.032 | 0.015
16 | MAPK9 (UniProt P45984) | -0.024 | 0.234 (active) | 0.366 (active) | 0.002 | -0.029 | -0.038 | -0.086 | 0.103 | -0.029 | -0.015 | -0.016 | -0.002 | -0.025 | -0.063 | 0.006 | -0.007 | 0.084 | -0.15 | 0.002 | -0.031
